Our source for the growth values is PubChem BioAssay (NCI).

This is part of a sample that, as a whole, favours compounds with a hit. Of some 83,000 tested, about 20% had one in any assay.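 Values shown are percent growth following 48 h exposure of cells in 96-well plates to a single concentration of compound; below 10 was considered active.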 Active and inactive are the calls of the source.

This assay has as its system NCI-H522 lung. The experiment in a line: NCI-60 one-dose screen, 48 h (100 = growth as untreated, 0 = no growth, -100 = all killed). As to conditions: 10 µM unless noted.
For `Cc1ccc(Cl)cc1NC(=O)c1cc2ccccc2cc1O`, the growth is -18% (active).

With `COc1ccc(NC(=O)CSc2nc(C)c(C(C)=O)n2-c2ccc([N+](=O)[O-])cc2)cc1`, the growth was 88.9% (inactive).

Turning to `O=C(NC(Cc1nnc2n(Cc3ccccc3)c(=O)c3c4c(sc3n12)CCCC4)c1ccc(Cl)cc1)c1ccccc1` (stereo not drawn), the growth was 75.8% (inactive).

`COc1cc(C2CC(=O)Nc3c2c(C)nn3-c2nc3ccccc3[nH]2)c(OC)c(OC)c1OC` (stereo not drawn): the growth is 33.3% (inactive).

Take `Cn1c(-c2c(N)n(Cc3ccc(C(F)(F)F)cc3)c3nc(C#N)c(C#N)nc23)nc2ccccc21`: the growth is -3.31% (active).

For the molecule `N#Cc1c(-c2ccccc2)cc(-c2ccc(Nc3nc(Nc4ccc(F)cc4)nc(Nc4ccc(F)cc4)n3)cc2)nc1N`, the growth is 89% (inactive).

For `Cc1c(O)cc(-c2cnc(N/N=C\c3ccc(Cl)cc3)s2)c(O)c1C`, the growth was 65.1% (inactive).

With `COc1ccc2c(c1)O/C(=C\c1cccc(OCC(=O)Nc3nc4ccccc4s3)c1)C2=O`, the growth is -60.1% (active).

`Cn1c2c(c3ccc(Cl)c(Cl)c31)C(C#N)C1(CCNCC1)NC2=O` (stereo not drawn): the growth is 47.3% (inactive).

For `COc1ccc(C2=NN(C(=O)c3cc(OC)c(OC)c(OC)c3)C(c3ccc(Cl)cc3)C2)cc1OC` (stereo not drawn), the growth is 4.89% (active).

Regarding `CCN(CC)CCN1CC(O)=C(c2nc(-c3ccc(Cl)cc3)cs2)C1=N`, the growth was 49.8% (inactive).

In the case of `C=C(C)[C@@H]1CC=C2c3sc(-c4ccc(C)cc4)nc3C[C@@H](C)[C@]2(C)C1`, the growth is 95.7% (inactive).

Consider `COC(=O)c1c2c(c[n+]([O-])c1C)C(=O)C=CC2=O`, for which the growth is -69.9% (active).
